Out of some 39,000 compounds screened, about 3,300 (8.5%) were called active. The list comes from a sample in which actives are over-represented; it also holds similar structures and randomly drawn compounds.

The experiment has as its system HepG2. Nature of the experiment: cytotoxicity call (relative viability < 0.9). Particulars: 10 µM.
In the case of `COc1ccc(NC(=O)N(C)C[C@H]2OCCCC[C@@H](C)Oc3ccc(NC(=O)c4ccncc4)cc3C(=O)N([C@@H](C)CO)C[C@H]2C)cc1`, the cytotoxicity call is “inactive”.

In the case of `C[C@H](CO)N1C[C@H](C)[C@@H](CN(C)C(=O)Nc2ccc3c(c2)OCO3)Oc2ccc(NC(=O)Nc3cccc4ccccc34)cc2CC1=O`, the cytotoxicity call was “inactive”. To `C[C@@H]1CN([C@H](C)CO)S(=O)(=O)c2ccc(C#Cc3cccc(F)c3)cc2O[C@@H]1CN(C)S(=O)(=O)c1cn(C)cn1` belongs “inactive”; to `C[C@H](CO)N1C[C@H](C)[C@@H](CN(C)Cc2ccc(C(=O)Nc3ccccc3N)cc2)Oc2ccc(NS(=O)(=O)c3ccc(Cl)cc3)cc2C1=O`, “inactive”; to `C[C@@H]1CCCCO[C@@H](CN(C)C(=O)NC2CCCCC2)[C@@H](C)CN([C@@H](C)CO)C(=O)c2cc(NS(=O)(=O)c3ccc(Cl)cc3)ccc2O1`, “inactive”. Then `C[C@@H]1CN([C@H](C)CO)C(=O)c2cc(NC(=O)NC3CCCCC3)ccc2O[C@H]1CN(C)Cc1ccc(Oc2ccccc2)cc1`, with “inactive”.

With `CCC(c1ccc(O)cc1)C(CC)c1ccc(O)cc1` (stereo not given), the cytotoxicity call was “inactive”.

In the case of `CC(C)NC(=O)N(C)C[C@@H]1Oc2ccc(NC(=O)Cc3ccccc3)cc2CC(=O)N([C@@H](C)CO)C[C@@H]1C`, the cytotoxicity call was “inactive”. Then `COc1ccccc1S(=O)(=O)N(C)C[C@@H]1Oc2cc(C#CCC(C)C)ccc2S(=O)(=O)N([C@H](C)CO)C[C@@H]1C`, with “active”.

For `C[C@H]1CN([C@@H](C)CO)C(=O)Cc2cc(NC(=O)CCN3CCOCC3)ccc2O[C@@H]1CN(C)Cc1ccncc1`, the cytotoxicity call is “inactive”.

Consider `O=C1/C(=C/c2cn(-c3ccccc3)nc2-c2ccc(OCc3ccc(Cl)cc3)cc2)SC(=S)N1CCS(=O)(=O)O`, for which the cytotoxicity call is “inactive”. Then `C[C@H](CO)N1C[C@H](C)[C@@H](CN(C)S(=O)(=O)c2ccc(Cl)cc2)OCCCC[C@H](C)Oc2ccc(NC(=O)c3ccncc3)cc2C1=O`, with “inactive”; and `COc1ccc(CN(C)C[C@H]2Oc3ccc(NC(=O)CCCCCC(=O)Nc4ccccc4N)cc3CC(=O)N([C@@H](C)CO)C[C@H]2C)cc1`, with “active”. To `C[C@@H]1CCCCO[C@H](CN(C)C(=O)C2CCCCC2)[C@@H](C)CN([C@H](C)CO)C(=O)c2cc(NS(=O)(=O)c3ccc(Cl)cc3)ccc2O1` belongs “inactive”; to `C[C@@H]1CCCCO[C@H](CN(C)S(=O)(=O)c2ccc(F)cc2)[C@@H](C)CN([C@H](C)CO)C(=O)c2cc(NC(=O)Nc3ccc4c(c3)OCO4)ccc2O1`, “active”. `COc1ccc(S(=O)(=O)N(C)C[C@@H]2Oc3ccc(NC(=O)CCN4CCOCC4)cc3C(=O)N([C@H](C)CO)C[C@@H]2C)cc1`: the cytotoxicity call was “inactive”. As for `C[C@@H]1CCCCO[C@@H](CN(C)Cc2ccccc2)[C@H](C)CN([C@@H](C)CO)C(=O)c2cc(NC(=O)Nc3ccc(C(F)(F)F)cc3)ccc2O1`, the cytotoxicity call is “active”. To `C[C@@H]1CCCCO[C@@H](CN(C)C(=O)C2CCCCC2)[C@H](C)CN([C@@H](C)CO)C(=O)c2cc(NS(=O)(=O)c3ccccc3)ccc2O1` belongs “active”; to `COc1ccccc1CNC(=O)C[C@H]1C[C@@H]2c3cc(NC(=O)c4ccc5c(c4)OCO5)ccc3O[C@@H]2[C@H](CO)O1`, “inactive”. For the compound `COc1c(C)cc(-c2cc3c(c(CCc4ccccc4)n2)[Si](C(C)C)(C(C)C)O[C@H]3c2ccccc2)cc1C`, the cytotoxicity call is “inactive”. Then `Cc1noc(C)c1S(=O)(=O)N(C)C[C@@H]1Oc2ccc(NC(=O)Cc3ccccc3)cc2CC(=O)N([C@@H](C)CO)C[C@@H]1C`, with “inactive”. Then `CNC1C(OC2OC(CO)C(N)C(O)C2O)OC2CC(N)C(OC3C(N)CC(N)C(O)C3O)OC2C1O.O=S(=O)(O)O` (stereo not given), with “inactive”; and `COc1ccc(CN(C)C[C@@H]2Oc3ccc(NC(=O)Cn4cnnn4)cc3CC(=O)N([C@H](C)CO)C[C@@H]2C)cc1`, with “inactive”; and `O=C(O)[C@@H]1CCCC[C@@H]1C(=O)N1CCc2ccccc2[C@H]1CN1C(=O)c2ccccc2C1=O.O=C(O)[C@H]1CCCC[C@@H]1C(=O)N1CCc2ccccc2[C@H]1CN1C(=O)c2ccccc2C1=O`, with “inactive”. To `C[C@@H]1CN([C@H](C)CO)C(=O)c2cc(NC(=O)c3ccccc3)ccc2O[C@@H](C)CCCCO[C@H]1CN(C)S(=O)(=O)c1ccc(Cl)cc1` belongs “active”; to `COc1ccc([Si](C)(C)[C@H]2[C@H](CCn3cc([C@H](O)c4ccccc4)nn3)O[C@@]3(C(=O)N(c4ccccc4)c4ccccc43)[C@@H]2C)cc1`, “inactive”; to `C[C@H](CO)N1C[C@H](C)[C@@H](CN(C)Cc2ccc(C(=O)O)cc2)Oc2ccc(NC(=O)Nc3cccc4ccccc34)cc2CC1=O`, “inactive”.

For `O=C(C[C@H]1CC[C@H]2[C@@H](COC[C@@H](O)CN2S(=O)(=O)c2ccc(F)cc2)O1)NCCN1CCCCC1`, the cytotoxicity call was “inactive”.

In the case of `COc1ccc(N)cn1`, the cytotoxicity call is “inactive”.

`O=C1CN(/N=C/c2ccc([N+](=O)[O-])o2)C(=O)N1`: the cytotoxicity call is “active”. Then `O=C(CCCCCNC(=O)OCc1ccc(CO[C@H]2C[C@@H](c3coc4ccccc4c3=O)C=C(C(=O)N3CCN(Cc4ccccc4)CC3)O2)cc1)NO`, with “inactive”. For `C[C@@H]1CN([C@@H](C)CO)C(=O)c2cccc(NC(=O)Nc3ccccc3)c2O[C@H]1CN(C)Cc1ccc(C(F)(F)F)cc1`, the cytotoxicity call was “inactive”. Then `C[C@@H]1CN([C@@H](C)CO)C(=O)c2cc(NC(=O)Cc3ccccc3)ccc2O[C@@H](C)CCCCO[C@@H]1CN(C)S(=O)(=O)c1cccs1`, with “inactive”; and `COc1ccc(S(=O)(=O)N(C)C[C@@H]2Oc3c(NC(=O)Nc4cccc5ccccc45)cccc3C(=O)N([C@H](C)CO)C[C@H]2C)cc1`, with “active”.

With `COCC#Cc1ccc2c(c1)O[C@@H](CN(C)C(=O)c1ccccc1F)[C@H](C)CN([C@@H](C)CO)S2(=O)=O`, the cytotoxicity call was “inactive”.

For `COc1ccc(S(=O)(=O)Nc2ccc3c(c2)C(=O)N([C@@H](C)CO)C[C@@H](C)[C@@H](CN(C)S(=O)(=O)c2cn(C)cn2)OCCCC[C@@H](C)O3)cc1`, the cytotoxicity call was “inactive”. To `C[C@H](NC(=O)N(C)C[C@@H]1OCc2ccccc2-c2c(n(C)c3ccccc23)C(=O)N([C@@H](C)CO)C[C@H]1C)c1ccccc1` belongs “inactive”; to `C[C@@H]1CN([C@H](C)CO)C(=O)c2cc(NC(=O)Nc3ccc(C(F)(F)F)cc3)ccc2O[C@@H](C)CCCCO[C@@H]1CN(C)Cc1ccc(Cl)c(Cl)c1`, “inactive”; to `COc1ccc(S(=O)(=O)Nc2ccc3c(c2)C(=O)N([C@H](C)CO)C[C@@H](C)[C@H](CN(C)Cc2ccccc2)OCCCC[C@H](C)O3)cc1`, “inactive”. With `C[C@@H]1CN([C@H](C)CO)C(=O)c2cc(NC(=O)Nc3cccc4ccccc34)ccc2O[C@@H](C)CCCCO[C@H]1CN(C)Cc1ccc(Cl)c(Cl)c1`, the cytotoxicity call is “inactive”. On to `O=C(CCCCCCC(=O)Nc1ccccc1)NO`, for which the cytotoxicity call was “active”. Then `Nc1nc(/C(=N/O)C(=O)N[C@@H]2C(=O)N3C(C(=O)O)=C(/C=C4\CCN([C@@H]5CCNC5)C4=O)CS[C@H]23)ns1`, with “inactive”; and `C=CCN1C(=O)[C@]2(O[C@H](CCO)[C@@H]([Si](C)(C)c3ccc(OC)cc3)[C@@H]2C)c2cc(N3C(=O)c4cccc5cccc3c45)ccc21`, with “active”. `COc1ccc(NC(=O)Nc2ccc3c(c2)C(=O)N([C@H](C)CO)C[C@H](C)[C@H](CN(C)S(=O)(=O)c2ccc(C)cc2)OCCCC[C@H](C)O3)cc1`: the cytotoxicity call is “inactive”.

Consider `C[C@@H]1CN([C@@H](C)CO)C(=O)c2cc(NC(=O)Nc3ccc(C(F)(F)F)cc3)ccc2O[C@H]1CN(C)Cc1ccc(-c2ccccc2)cc1`, for which the cytotoxicity call was “active”.

With `C[C@@H]1CCCCO[C@@H](CN(C)C(=O)Nc2cccc3ccccc23)[C@@H](C)CN([C@@H](C)CO)C(=O)c2cc(NC(=O)Cc3ccccc3)ccc2O1`, the cytotoxicity call is “inactive”.

As for `Cc1ccc(N2CCC[C@]3(CCNC3=O)C2)nn1`, the cytotoxicity call was “inactive”. Then `C[C@H]1CCCCO[C@H](CN(C)C(=O)NC2CCCCC2)[C@@H](C)CN([C@@H](C)CO)C(=O)c2cc(NC(=O)Nc3ccccc3)ccc2O1`, with “active”; and `Cc1ccc(-c2csc(-c3ccc(CN)cc3)n2)cc1`, with “inactive”.

With `CN1C(=O)c2cc(NC(=O)C3CCOCC3)ccc2OC[C@@H]2O[C@@H](CC(=O)NCCc3ccncc3)CC[C@@H]21`, the cytotoxicity call is “inactive”.

Consider `C[C@H](CO)N1C[C@H](C)[C@H](CN(C)Cc2ccc(Oc3ccccc3)cc2)Oc2ccc(NC(=O)NC3CCCCC3)cc2CC1=O`, for which the cytotoxicity call is “inactive”. As to `Nc1cccc(C2=NCCN2)c1`, the cytotoxicity call was “inactive”.

As to `O=C1c2ccccc2[C@](Cc2ccccc2I)(C(=O)NCC(F)(F)F)[C@H](c2ccc(CO)cc2)N1C1CCCCC1`, the cytotoxicity call is “inactive”.

Consider `O=C(C[C@H]1CC[C@H]2[C@@H](COC[C@@H](O)CN2C(=O)Nc2cccc(Cl)c2)O1)NCc1ccccc1F`, for which the cytotoxicity call is “inactive”. To `C[C@@H]1CCCCO[C@@H](CN(C)S(=O)(=O)c2cccs2)[C@@H](C)CN([C@@H](C)CO)C(=O)c2cc(NC(=O)C3CCCCC3)ccc2O1` belongs “inactive”; to `C[C@@H]1CN([C@H](C)CO)C(=O)c2cc(NC(=O)Nc3cccc4ccccc34)ccc2O[C@H]1CN(C)C(=O)Nc1ccccc1`, “inactive”. Then `C[C@@H]1CN([C@@H](C)CO)C(=O)c2cc(NC(=O)NC3CCCCC3)ccc2O[C@H]1CN(C)Cc1ccc(Oc2ccccc2)cc1`, with “inactive”; and `C[C@H]1CN([C@@H](C)CO)C(=O)c2cccc(NC(=O)c3nc4ccccc4s3)c2O[C@@H]1CN(C)CC1CCCCC1`, with “inactive”; and `CC(Cn1cnc2c(N)ncnc21)OCP(=O)(O)O` (stereo not given), with “active”. To `N#C[C@H]1N[C@H](CO)[C@H]1c1ccccc1` belongs “inactive”; to `C[C@@H]1CCCCO[C@H](CN(C)C(=O)Nc2cccc3ccccc23)[C@H](C)CN([C@@H](C)CO)C(=O)c2cc(NS(=O)(=O)c3ccc(F)cc3)ccc2O1`, “active”; to `C[C@H](CO)N1C[C@H](C)[C@H](CN(C)S(=O)(=O)c2cccs2)OCCCC[C@H](C)Oc2ccc(NC(=O)NC3CCCCC3)cc2C1=O`, “inactive”. For `C[C@@H]1CN([C@@H](C)CO)S(=O)(=O)c2ccc(C#Cc3ccccc3F)cc2O[C@H]1CN(C)CC1CC1`, the cytotoxicity call is “inactive”. To `CCC1(O)CC2CN(CCc3c([nH]c4ccccc34)C(C(=O)OC)(c3cc4c(cc3OC)N(C)C3C(O)(C(=O)OC)C(OC(C)=O)C5(CC)C=CCN6CCC43C65)C2)C1.O=S(=O)(O)O` (stereo not given) belongs “active”; to `COc1ccc(NC(=O)Nc2ccc3c(c2)C(=O)N([C@@H](C)CO)C[C@H](C)[C@@H](CN(C)Cc2ccc(C(F)(F)F)cc2)OCCCC[C@H](C)O3)cc1`, “inactive”. To `C[C@H](CO)N1C[C@H](C)[C@H](CN(C)Cc2ccc(C(F)(F)F)cc2)Oc2ccc(NC(=O)Cc3cn(C)c4ccccc34)cc2C1=O` belongs “inactive”; to `C[C@@H]1CCCCO[C@@H](CN(C)Cc2ccc(Cl)c(Cl)c2)[C@H](C)CN([C@H](C)CO)C(=O)c2cc(NS(=O)(=O)c3ccc(F)cc3)ccc2O1`, “active”.

For the origin of these results see the antibiotic and cytotoxicity screens of Wong et al. (2023).
